Measured values as given in the supplement of paper PMC10849652.
About 7,900 targets were measured; listed, in parts, are those with a hit and a random draw of the rest. About 0.6% of all pairs of compound and target were hits.

How the values were obtained:
Test in all cases: log2 fold change, soluble protein after heating vs DMSO (PISA); higher = thermal stabilisation; K562 cells, 10 uM, 30 min; active = over 0.2 and 3.5 SD of the protein, either way, in both replicates (recomputed)
[1] = compound: COC1=CC=C(C=C1)CN2C=CC3=C2C=C(C=C3)C(=O)NO
Procedure, shortened: (§1)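 K562 cells at 2×10^6 cells/mL were given 10 μM compound for 30 min. Aliquots then went through 3 min of heating across 48°C-58°C, were pooled, and were extracted in PBS with 0.5% NP-40 at 4°C, and the supernatant after 21,000xg for 90 min was quantified by TMTpro 16plex LC-MS/MS with channel sums equalised. Thermal stability relative to control samples, from duplicates, is given as log2 fold change.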

[2] = compound: CON(C)C(=O)N1N=C(c2cc(F)ccc2F)S[C@@]1(CCCN)c1ccccc1 [filanesib]
Procedure, shortened: as §1

[3] = compound: CO[C@H]1C[C@@H]2CC[C@@H](C)[C@@](O)(O2)C(=O)C(=O)N2CCCC[C@H]2C(=O)O[C@H]([C@H](C)C[C@@H]2CC[C@H](n3cnnn3)[C@H](OC)C2)CC(=O)[C@H](C)/C=C(\C)[C@@H](O)[C@@H](OC)C(=O)[C@H](C)C[C@H](C)/C=C/C=C/C=C/1C [zotarolimus]
Procedure, shortened: as §1

[4] = compound: COc1cc(Nc2ncc3c(n2)-c2ccc(Cl)cc2C(c2c(F)cccc2OC)=NC3)ccc1C(=O)O [alisertib]
Procedure, shortened: as §1

[5] = compound: COc1cc2nc(-c3cc(F)ccc3O)nc(N[C@@H]3CNC[C@H]3C(C)(C)O)c2cc1OC
Procedure, shortened: as §1

[6] = compound: COc1cc2ncnc(Nc3ccc(F)c(Cl)c3)c2cc1OCCCN1CCOCC1 [gefitinib]
Procedure, shortened: as §1

[7] = compound: COc1cccc2cc(-c3nc([C@H]4CC[C@H](C(=O)O)CC4)n4ncnc(N)c34)[nH]c12
Procedure, shortened: as §1

[8] = compound: CS(=O)(=O)CCNCc1ccc(-c2ccc3ncnc(Nc4ccc(OCc5cccc(F)c5)c(Cl)c4)c3c2)o1 [lapatinib]
Procedure, shortened: as §1

[9] = compound: CS(=O)(=O)N1CCN(Cc2cc3nc(-c4cccc5[nH]ncc45)nc(N4CCOCC4)c3s2)CC1 [pictilisib]
Procedure, shortened: as §1

[10] = compound: CS(=O)(=O)c1ccc(-c2cnc(N)c(C(=O)Nc3ccccc3)n2)cc1
Procedure, shortened: as §1

[11] = compound: C[C@@H](Oc1cc(-c2cnn(C3CCNCC3)c2)cnc1N)c1c(Cl)ccc(F)c1Cl [crizotinib]
Procedure, shortened: as §1

[12] = compound: C[C@@H]1COCCN1C2=NC(=NC(=C2)C3(CC3)S(=O)(=O)C)C4=C5C=CNC5=CC=C4
Procedure, shortened: as §1

[13] = compound: C[C@H](C1=CC=C(C=C1)C(=O)NC2=C3C=CNC3=NC=C2)N
Procedure, shortened: as §1

[14] = compound: C[C@H](Nc1ncnc2nc[nH]c12)c1cc2cccc(Cl)c2c(=O)n1-c1ccccc1 [duvelisib]
Procedure, shortened: as §1

[15] = compound: Cc1cc(Nc2cc(CN3CCOCC3)c3nc(C)c(Cc4ccc(Cl)cc4F)n3n2)n[nH]1 [gandotinib]
Procedure, shortened: as §1

[16] = compound: Cc1cc(Nc2cc(N3CCN(C)CC3)nc(Sc3ccc(NC(=O)C4CC4)cc3)n2)n[nH]1 [tozasertib]
Procedure, shortened: as §1

[17] = compound: Cc1cc(SCc2sc(-c3ccc(C(F)(F)F)cc3)nc2C)ccc1OCC(=O)O
Procedure, shortened: as §1

[18] = compound: Cc1ccc(-n2nc(C(C)(C)C)cc2NC(=O)Nc2ccc(OCCN3CCOCC3)c3ccccc23)cc1 [doramapimod]
Procedure, shortened: as §1

[19] = compound: Cc1ccc(C(=O)N(CCCN)[C@@H](c2nc3cc(Cl)ccc3c(=O)n2Cc2ccccc2)C(C)C)cc1 [ispinesib]
Procedure, shortened: as §1

[20] = compound: COc1cc(C(=O)O)ccc1NC(=O)[C@@H]1N[C@@H](CC(C)(C)C)[C@](C#N)(c2ccc(Cl)cc2F)[C@H]1c1cccc(Cl)c1F [idasanutlin]
Procedure, shortened: as §1

Measured: log2 fold change

TUT4 (UniProt Q5TAX3)
inactive: [1] -0.265 | [2] 0.092 | [3] -0.237 | [4] -0.02 | [5] 0.158 | [6] 0.051 | [7] -0.025 | [8] 0.021 | [9] 0.009 | [10] 0.069 | [11] 0.075 | [12] -0.286 | [13] 0.095 | [14] 0.166 | [15] 0.024 | [16] 0.044 | [17] 0.195 | [18] -0.003 | [19] -0.124

UBXN10 (UniProt Q96LJ8)
UniProt Q96LJ8, sequence (Q96LJ8 whole entry, looked up): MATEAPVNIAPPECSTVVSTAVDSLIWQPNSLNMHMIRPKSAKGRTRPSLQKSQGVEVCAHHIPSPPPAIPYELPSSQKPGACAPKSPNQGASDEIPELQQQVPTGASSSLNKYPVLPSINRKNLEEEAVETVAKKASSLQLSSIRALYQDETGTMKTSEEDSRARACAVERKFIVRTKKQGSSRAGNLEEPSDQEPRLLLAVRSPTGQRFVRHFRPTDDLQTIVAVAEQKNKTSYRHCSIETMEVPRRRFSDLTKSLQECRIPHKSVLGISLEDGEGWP
inactive: [1] 0.059 | [2] 0.038 | [3] -0.049 | [4] 0.016 | [5] -0.071 | [6] -0.079 | [7] -0.11 | [8] 0.097 | [9] -0.008 | [10] -0.03 | [11] -0.121 | [12] -0.091 | [13] -0.09 | [14] -0.017 | [15] 0.161 | [16] -0.122 | [17] -0.008 | [18] -0.014 | [19] -0.124

USO1 isoform 2 (UniProt O60763)
inactive: [1] 0.009 | [2] -0.054 | [3] 0.034 | [20] -0.054 | [4] -0.037 | [5] -0.031 | [6] 0.003 | [7] 0.01 | [8] 0.016 | [9] 0.014 | [10] 0.001 | [11] -0.031 | [12] 0.05 | [13] -0.068 | [14] -0.023 | [15] -0.062 | [16] 0.029 | [17] 0.052 | [18] -0.019 | [19] 0.012

TXNIP (UniProt Q9H3M7)
UniProt Q9H3M7, sequence (Q9H3M7 whole entry, looked up): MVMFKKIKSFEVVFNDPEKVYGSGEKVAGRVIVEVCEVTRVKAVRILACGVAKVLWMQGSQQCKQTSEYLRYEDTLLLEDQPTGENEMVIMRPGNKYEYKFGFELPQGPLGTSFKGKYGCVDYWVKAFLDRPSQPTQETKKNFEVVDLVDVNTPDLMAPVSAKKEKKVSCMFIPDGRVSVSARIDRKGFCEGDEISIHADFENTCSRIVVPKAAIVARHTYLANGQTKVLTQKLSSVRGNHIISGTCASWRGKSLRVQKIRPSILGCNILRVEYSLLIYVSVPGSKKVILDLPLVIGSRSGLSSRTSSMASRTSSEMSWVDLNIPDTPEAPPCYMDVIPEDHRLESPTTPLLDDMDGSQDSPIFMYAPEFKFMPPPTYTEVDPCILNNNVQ
inactive: [1] -0.013 | [2] -0.148 | [3] 0.172 | [20] 0.035 | [4] -0.198 | [5] -0.074 | [6] 0.002 | [7] -0.119 | [8] 0.228 | [9] 0.142 | [10] 0.05 | [11] -0.36 | [12] -0.103 | [13] -0.188 | [14] 0.03 | [15] -0.068 | [16] -0.06 | [17] 0.01 | [18] 0.113 | [19] -0.087

XRCC1 (UniProt P18887)
inactive: [1] -0.129 | [2] 0.088 | [3] -0.018 | [20] -0.045 | [9] -0.065 | [10] 0 | [11] 0.093 | [12] 0.087 | [13] 0.049 | [14] 0.133 | [15] -0.019 | [16] -0.235 | [17] -0.132 | [18] -0.101 | [19] 0.062

TTC33 (UniProt Q6PID6)
UniProt Q6PID6, sequence (Q6PID6 whole entry, looked up): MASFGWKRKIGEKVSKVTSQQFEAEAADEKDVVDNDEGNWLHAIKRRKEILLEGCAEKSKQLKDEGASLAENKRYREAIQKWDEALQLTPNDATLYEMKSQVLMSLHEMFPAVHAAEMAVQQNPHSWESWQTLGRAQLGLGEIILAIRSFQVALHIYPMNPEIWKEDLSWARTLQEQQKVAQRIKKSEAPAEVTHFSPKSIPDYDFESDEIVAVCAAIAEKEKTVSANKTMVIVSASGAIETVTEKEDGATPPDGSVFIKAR
inactive: [1] 0.094 | [2] 0.031 | [3] -0.113 | [20] -0.039 | [4] 0.071 | [5] 0.082 | [7] 0.086 | [8] -0.15 | [9] -0.093 | [10] 0.056 | [11] -0.399 | [12] -0.113 | [13] 0.146 | [14] 0.002 | [15] -0.192 | [17] -0.06 | [18] -0.15 | [19] -0.095

UNC119B (UniProt A6NIH7)
UniProt A6NIH7, sequence (A6NIH7 whole entry, looked up): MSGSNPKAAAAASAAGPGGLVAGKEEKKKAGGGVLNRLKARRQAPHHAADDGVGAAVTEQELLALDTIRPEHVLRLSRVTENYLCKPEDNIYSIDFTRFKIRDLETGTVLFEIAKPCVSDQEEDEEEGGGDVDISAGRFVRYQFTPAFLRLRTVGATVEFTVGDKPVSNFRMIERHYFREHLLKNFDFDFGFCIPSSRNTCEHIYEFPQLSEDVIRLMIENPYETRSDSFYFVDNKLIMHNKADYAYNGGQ
inactive: [1] -0.232 | [2] 0.059 | [3] 0.074 | [20] -0.034 | [4] -0.185 | [5] 0.069 | [6] 0.116 | [7] -0.002 | [8] 0.06 | [9] 0.092 | [10] 0.026 | [11] -0.08 | [13] 0.039 | [14] 0.178 | [15] 0.034 | [16] -0.019 | [17] -0.064 | [18] 0.263
active: [19] 0.527

TRIM4 (UniProt Q9C037)
inactive: [1] -0.066 | [2] 0.003 | [3] 0.056 | [20] -0.208 | [4] -0.088 | [5] 0.129 | [6] -0.155 | [7] -0.137 | [8] -0.011 | [9] 0.202 | [10] 0.114 | [11] 0.045 | [12] 0.037 | [13] 0.061 | [15] -0.023 | [16] 0.023 | [18] 0.092 | [19] -0.033

TRIM5 (UniProt Q9C035)
UniProt Q9C035, sequence (Q9C035 whole entry, looked up): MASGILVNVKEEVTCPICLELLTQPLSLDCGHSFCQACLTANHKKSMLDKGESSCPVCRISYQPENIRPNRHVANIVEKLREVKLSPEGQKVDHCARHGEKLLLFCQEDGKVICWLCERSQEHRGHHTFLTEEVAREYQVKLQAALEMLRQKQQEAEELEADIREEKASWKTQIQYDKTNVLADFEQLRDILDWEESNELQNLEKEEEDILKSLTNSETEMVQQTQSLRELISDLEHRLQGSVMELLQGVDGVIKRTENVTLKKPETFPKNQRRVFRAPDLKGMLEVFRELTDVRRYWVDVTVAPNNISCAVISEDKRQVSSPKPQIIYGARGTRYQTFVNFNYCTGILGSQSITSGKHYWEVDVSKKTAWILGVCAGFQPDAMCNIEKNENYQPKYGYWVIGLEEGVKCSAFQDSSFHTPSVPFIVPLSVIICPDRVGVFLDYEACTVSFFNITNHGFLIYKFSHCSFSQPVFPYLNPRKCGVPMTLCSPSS
inactive: [2] 0.121 | [3] -0.066 | [20] -0.086 | [10] -0.032 | [12] 0.037 | [13] 0.148 | [14] -0.109 | [16] -0.096 | [17] -0.127
active: [19] -0.821

VPS72 isoform 2 (UniProt Q15906)
inactive: [2] 0.084 | [3] -0.008 | [20] 0.062 | [4] -0.066 | [5] -0.047 | [6] 0.033 | [7] -0.094 | [8] 0.012 | [10] -0.041 | [12] 0.093 | [13] 0.196 | [14] -0.021 | [16] 0.007 | [17] -0.021 | [19] 0.218

VWA3B isoform 6 (UniProt Q502W6)
UniProt Q502W6, sequence (Q502W6 whole entry, looked up): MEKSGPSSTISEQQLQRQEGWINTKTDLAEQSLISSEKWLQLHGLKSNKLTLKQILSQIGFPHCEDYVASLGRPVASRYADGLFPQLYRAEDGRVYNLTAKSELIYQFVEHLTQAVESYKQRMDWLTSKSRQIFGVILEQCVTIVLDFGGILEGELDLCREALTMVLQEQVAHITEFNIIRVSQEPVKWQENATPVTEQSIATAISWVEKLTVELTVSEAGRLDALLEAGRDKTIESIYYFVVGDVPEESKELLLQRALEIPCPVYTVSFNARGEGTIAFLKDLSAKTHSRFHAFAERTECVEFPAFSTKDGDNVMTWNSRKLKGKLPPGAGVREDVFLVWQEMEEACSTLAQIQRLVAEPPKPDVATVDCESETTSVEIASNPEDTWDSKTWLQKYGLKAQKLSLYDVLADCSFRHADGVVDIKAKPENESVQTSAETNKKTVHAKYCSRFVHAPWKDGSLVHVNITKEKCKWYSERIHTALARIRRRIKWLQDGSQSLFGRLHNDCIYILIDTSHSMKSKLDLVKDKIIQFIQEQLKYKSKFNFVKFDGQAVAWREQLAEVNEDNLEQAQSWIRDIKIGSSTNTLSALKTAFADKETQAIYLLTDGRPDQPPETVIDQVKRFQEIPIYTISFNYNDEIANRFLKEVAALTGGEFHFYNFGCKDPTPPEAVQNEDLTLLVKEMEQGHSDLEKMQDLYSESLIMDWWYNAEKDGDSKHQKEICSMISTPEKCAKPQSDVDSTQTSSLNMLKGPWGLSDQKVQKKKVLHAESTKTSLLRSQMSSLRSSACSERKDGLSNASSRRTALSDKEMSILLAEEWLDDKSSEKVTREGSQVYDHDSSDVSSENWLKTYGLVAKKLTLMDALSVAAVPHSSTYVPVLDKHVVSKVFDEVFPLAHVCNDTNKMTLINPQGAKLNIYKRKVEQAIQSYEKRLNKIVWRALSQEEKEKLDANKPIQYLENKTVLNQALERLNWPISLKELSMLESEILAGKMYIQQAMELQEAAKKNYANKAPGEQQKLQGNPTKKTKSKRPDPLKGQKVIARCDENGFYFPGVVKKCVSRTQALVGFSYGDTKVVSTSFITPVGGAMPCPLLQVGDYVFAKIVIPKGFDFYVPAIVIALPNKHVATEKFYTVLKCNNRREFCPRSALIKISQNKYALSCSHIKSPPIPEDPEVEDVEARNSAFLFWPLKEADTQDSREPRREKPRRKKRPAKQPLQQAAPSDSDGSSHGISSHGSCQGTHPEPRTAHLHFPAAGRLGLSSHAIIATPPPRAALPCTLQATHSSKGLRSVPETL
inactive: [1] -0.156 | [3] -0.083 | [20] -0.41 | [4] -0.081 | [5] -0.272 | [6] 0.008 | [7] -0.022 | [8] 0.079 | [9] 0.118 | [11] -0.012 | [12] 0.074 | [13] 0.045 | [14] 0.337 | [15] -0.08 | [16] 0.028 | [17] 0.172 | [18] 0.079 | [19] -0.266

ULBP1 (UniProt Q9BZM6)
UniProt Q9BZM6, sequence (Q9BZM6 whole entry, looked up): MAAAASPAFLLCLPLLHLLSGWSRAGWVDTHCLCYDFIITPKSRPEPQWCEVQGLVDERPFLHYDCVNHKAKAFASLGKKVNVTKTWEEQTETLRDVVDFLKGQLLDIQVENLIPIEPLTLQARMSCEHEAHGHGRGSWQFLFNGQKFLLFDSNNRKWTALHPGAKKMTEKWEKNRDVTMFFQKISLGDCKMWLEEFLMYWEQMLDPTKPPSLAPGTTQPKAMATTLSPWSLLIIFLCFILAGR
inactive: [2] 0.071 | [3] 0.022 | [20] 0.036 | [4] -0.023 | [5] 0.164 | [7] 0.001 | [8] 0.002 | [10] 0.188 | [12] 0.192 | [13] 0.156 | [14] -0.024 | [16] 0.044 | [17] 0.014 | [19] 0.011

TSPAN13 (UniProt O95857)
UniProt O95857, sequence (O95857 whole entry, looked up): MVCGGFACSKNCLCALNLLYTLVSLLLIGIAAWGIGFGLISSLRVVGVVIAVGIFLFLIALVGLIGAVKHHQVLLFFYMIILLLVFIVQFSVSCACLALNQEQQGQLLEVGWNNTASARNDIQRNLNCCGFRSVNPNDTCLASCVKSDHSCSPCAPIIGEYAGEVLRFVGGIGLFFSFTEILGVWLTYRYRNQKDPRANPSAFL
inactive: [2] -0.041 | [3] 0.022 | [4] -0.164 | [5] -0.013 | [6] 0.047 | [7] -0.064 | [8] -0.053 | [9] 0.053 | [10] -0.055 | [12] 0.4 | [13] -0.17 | [14] 0.045 | [15] -0.05 | [16] -0.06 | [17] -0.124 | [19] -0.03

UBXN8 (UniProt O00124)
UniProt O00124, sequence (O00124 whole entry, looked up): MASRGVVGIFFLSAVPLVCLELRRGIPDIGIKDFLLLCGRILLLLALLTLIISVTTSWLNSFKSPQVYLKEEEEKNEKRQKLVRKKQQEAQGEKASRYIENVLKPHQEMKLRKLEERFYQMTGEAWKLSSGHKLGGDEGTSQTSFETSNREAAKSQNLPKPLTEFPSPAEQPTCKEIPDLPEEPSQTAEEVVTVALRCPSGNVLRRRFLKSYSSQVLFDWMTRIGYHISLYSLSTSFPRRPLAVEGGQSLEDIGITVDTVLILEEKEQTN
inactive: [2] 0.069 | [3] -0.028 | [20] -0.116 | [5] -0.035 | [8] 0.023 | [9] -0.002 | [10] 0.054 | [12] -0.094 | [13] 0.161 | [14] 0.234 | [15] 0.026 | [16] -0.077 | [17] -0.101 | [19] -0.193

UFM1 isoform 2 (UniProt P61960)
UniProt P61960, sequence (P61960 whole entry, looked up): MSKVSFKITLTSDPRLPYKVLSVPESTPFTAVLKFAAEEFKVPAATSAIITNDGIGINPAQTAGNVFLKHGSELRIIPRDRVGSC
inactive: [2] -0.12 | [3] -0.048 | [20] 0 | [4] -0.067 | [5] -0.085 | [6] 0.027 | [7] 0.008 | [8] -0.052 | [9] -0.062 | [10] -0.009 | [12] -0.065 | [13] -0.157 | [14] -0.004 | [15] -0.066 | [16] -0.042 | [17] 0.063

VDAC1 (UniProt C9JI87)
active: [19] -0.743
inactive: [2] 0.001 | [3] -0.217 | [20] -0.018 | [4] -0.119 | [5] 0.161 | [6] -0.014 | [7] -0.014 | [8] -0.182 | [10] 0.017 | [12] -0.195 | [13] 0.275 | [14] 0.09 | [17] -0.281

UBE2J2 isoform 3 (UniProt Q8N2K1)
UniProt Q8N2K1, sequence (Q8N2K1 whole entry, looked up): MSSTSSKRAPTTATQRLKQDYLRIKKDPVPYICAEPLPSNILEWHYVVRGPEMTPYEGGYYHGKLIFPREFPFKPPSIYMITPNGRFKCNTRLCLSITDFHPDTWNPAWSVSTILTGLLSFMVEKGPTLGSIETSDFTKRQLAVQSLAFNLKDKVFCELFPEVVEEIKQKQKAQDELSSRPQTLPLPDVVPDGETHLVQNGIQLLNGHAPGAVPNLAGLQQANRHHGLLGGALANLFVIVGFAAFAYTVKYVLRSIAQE
inactive: [2] 0.146 | [3] -0.031 | [20] 0.092 | [5] 0.134 | [8] -0.07 | [9] -0.145 | [10] 0.252 | [12] -0.076 | [13] -0.365 | [14] 0.101 | [15] 0.028 | [16] -0.094 | [17] -0.01

WARS1 (UniProt G3V227)
inactive: [3] 0.086 | [20] -0.047 | [12] -0.024 | [13] 0.147 | [14] -0.011 | [16] -0.016 | [17] -0.015

TUBA4A (UniProt C9JJQ8)
inactive: [1] 0.083 | [2] 0.016 | [3] -0.041 | [5] 0.052 | [8] 0.018 | [10] 0.009 | [11] -0.019 | [13] -0.159 | [14] 0.19 | [16] 0.001 | [17] 0.108 | [18] -0.046

XAB2 (UniProt Q9HCS7)
UniProt Q9HCS7, sequence (Q9HCS7 whole entry, looked up): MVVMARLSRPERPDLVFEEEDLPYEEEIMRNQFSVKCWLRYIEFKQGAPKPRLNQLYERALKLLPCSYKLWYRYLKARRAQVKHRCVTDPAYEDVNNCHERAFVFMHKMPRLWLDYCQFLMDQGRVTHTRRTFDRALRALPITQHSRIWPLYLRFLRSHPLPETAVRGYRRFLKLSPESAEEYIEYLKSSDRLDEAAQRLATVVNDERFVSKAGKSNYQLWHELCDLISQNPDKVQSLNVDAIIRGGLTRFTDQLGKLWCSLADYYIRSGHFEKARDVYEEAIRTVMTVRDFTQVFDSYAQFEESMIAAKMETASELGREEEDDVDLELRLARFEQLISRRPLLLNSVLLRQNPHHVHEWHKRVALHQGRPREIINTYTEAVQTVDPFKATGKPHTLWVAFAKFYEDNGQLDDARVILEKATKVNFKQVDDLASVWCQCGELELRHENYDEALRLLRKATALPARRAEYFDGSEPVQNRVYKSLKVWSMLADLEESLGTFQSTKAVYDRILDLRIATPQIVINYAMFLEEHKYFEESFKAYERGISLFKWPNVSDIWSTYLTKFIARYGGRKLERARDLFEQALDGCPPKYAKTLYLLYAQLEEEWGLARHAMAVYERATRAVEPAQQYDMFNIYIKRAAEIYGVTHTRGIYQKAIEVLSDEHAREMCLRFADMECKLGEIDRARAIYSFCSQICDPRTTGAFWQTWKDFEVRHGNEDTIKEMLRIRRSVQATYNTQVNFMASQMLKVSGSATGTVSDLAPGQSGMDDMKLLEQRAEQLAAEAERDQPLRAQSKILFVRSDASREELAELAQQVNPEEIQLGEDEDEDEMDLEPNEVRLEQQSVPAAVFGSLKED
inactive: [1] -0.174 | [4] -0.12 | [7] 0.105 | [12] -0.223 | [14] -0.146 | [17] 0.013 | [18] -0.035 | [19] -0.223
active: [11] -0.69
